Laboratory results taken from the supplement of paper PMC10037445.
The full ranking holds about 2,900 compounds; the median of “NF-kB SEAP reporter activity, fold change vs agonist alone” is about 0.99, and the highest 2% start at about 2.6. The list comes from a sample in which the highest values are over-represented; it also holds similar structures and randomly drawn compounds.

How the values were obtained:
RAW-Dual [1] = test: NF-kB SEAP reporter activity, fold change vs agonist alone; cytotoxicity flag (confluency mask): not cytotoxic; higher = enhanced NF-kB activity
In short: (§1)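 RAW-Dual macrophages (50,000 cells/well in DMEM, 384-well plates) received 50 nL of library stock by pin tool, then a PRR agonist 1 h later, and were kept at 37 °C, 5% CO2. After 20 hours, supernatant was read for IRF by QuantiLuc luminescence and for NF-κB by QuantiBlue absorbance at 620 nm. Reporter activity is fold change over agonist-alone wells. Cytotoxic wells had IncuCyte confluency below 70% of agonist controls in both mask sets.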

RAW-Dual [2] = test: NF-kB SEAP reporter activity, fold change vs agonist alone; higher = enhanced NF-kB activity
In short: as §1

RAW-Dual [3] = test: NF-kB SEAP reporter activity, fold change vs agonist alone; cytotoxicity flag (confluency mask): cytotoxic (confluency <70% of control); higher = enhanced NF-kB activity
In short: as §1

[4] = agonist: ODN 1826 (TLR9) 0.5 ug/mL
[5] = agonist: Pam2CSK4 (TLR2/6) 0.1 ug/mL
[6] = agonist: Pam3CSK4 (TLR2/1) 0.1 ug/mL
[7] = library stock concentration (final ~1000-fold dilution): 10 mM, cytotoxicity flag (confluency mask): not cytotoxic, agonist: Imiquimod (TLR7) […]
[8] = library stock concentration (final ~1000-fold dilution): 10 mM, cytotoxicity flag (confluency mask): not cytotoxic, agonist: MPLA (TLR4) […]
[9] = library stock concentration (final ~1000-fold dilution): 10 mM, cytotoxicity flag (confluency mask): cytotoxic (confluency <70% of control), agonist: Imiquimod (TLR7) […]
[10] = library stock concentration (final ~1000-fold dilution): 10 mM, cytotoxicity flag (confluency mask): cytotoxic (confluency <70% of control), agonist: MPLA (TLR4) […]

Structure (SMILES): CCNC1=NC2C(OC(CO)C(O)C2O)S1 (configuration not stated) (library stock concentration (final ~1000-fold dilution): 10 mM)
- NF-kB SEAP reporter activity (RAW-Dual [1]; agonist: LPS (TLR4) 0.1 ug/mL): 1.15
- NF-kB SEAP reporter activity (RAW-Dual [1]; [4]): 1.17
- NF-kB SEAP reporter activity (RAW-Dual [1]; [5]): 1.04
- NF-kB SEAP reporter activity (RAW-Dual [1]; [6]): 1.5

Structure (SMILES): CCNC1=NC2C(OC(CO)C(O)C2O)S1 (configuration not stated)
- NF-kB SEAP reporter activity (RAW-Dual [2]; [7]): 1
- NF-kB SEAP reporter activity (RAW-Dual [2]; [8]): 1.17

Structure (SMILES): CC/C(=C(\c1ccc(O)cc1)c1ccc(OCCNC)cc1)c1ccccc1.Cl
- NF-kB SEAP reporter activity (RAW-Dual [2]; [9]): 0.387
- NF-kB SEAP reporter activity (RAW-Dual [2]; [10]): 0.632

Structure (SMILES): CC/C(=C(\c1ccc(O)cc1)c1ccc(OCCNC)cc1)c1ccccc1.Cl (library stock concentration (final ~1000-fold dilution): 10 mM)
- NF-kB SEAP reporter activity (RAW-Dual [3]; agonist: LPS (TLR4) 0.1 ug/mL): 0.354
- NF-kB SEAP reporter activity (RAW-Dual [3]; [4]): 0.211
- NF-kB SEAP reporter activity (RAW-Dual [3]; [5]): 0.157
- NF-kB SEAP reporter activity (RAW-Dual [3]; [6]): 0.135

Structure (SMILES): O=C(c1ccc(Oc2ccccc2)cc1Cl)c1c[nH]c2ncnc(NC3CCC(CO)OC3)c12 (configuration not stated) (library stock concentration (final ~1000-fold dilution): 10 mM)
- NF-kB SEAP reporter activity (RAW-Dual [3]; agonist: LPS (TLR4) 0.1 ug/mL): 0.431
- NF-kB SEAP reporter activity (RAW-Dual [3]; [4]): 0.161
- NF-kB SEAP reporter activity (RAW-Dual [3]; [5]): 0.293
- NF-kB SEAP reporter activity (RAW-Dual [3]; [6]): 0.129

Structure (SMILES): O=C(c1ccc(Oc2ccccc2)cc1Cl)c1c[nH]c2ncnc(NC3CCC(CO)OC3)c12 (configuration not stated)
- NF-kB SEAP reporter activity (RAW-Dual [2]; [9]): 0.133
- NF-kB SEAP reporter activity (RAW-Dual [2]; [10]): 0.252

Structure (SMILES): Cc1cc(N2CC(C)NC(C)C2)ncc1-c1ccc(-c2nc3c(ccn3C)c(=O)[nH]2)cc1 (configuration not stated) (library stock concentration (final ~1000-fold dilution): 10 mM)
- NF-kB SEAP reporter activity (RAW-Dual [1]; agonist: LPS (TLR4) 0.1 ug/mL): 2.18
- NF-kB SEAP reporter activity (RAW-Dual [1]; [4]): 0.278
- NF-kB SEAP reporter activity (RAW-Dual [1]; [5]): 1.38
- NF-kB SEAP reporter activity (RAW-Dual [1]; [6]): 1.63

Structure (SMILES): Cc1cc(N2CC(C)NC(C)C2)ncc1-c1ccc(-c2nc3c(ccn3C)c(=O)[nH]2)cc1 (configuration not stated)
- NF-kB SEAP reporter activity (RAW-Dual [2]; [7]): 1.14
- NF-kB SEAP reporter activity (RAW-Dual [2]; [8]): 2.01

Structure (SMILES): COc1ccc(-c2ccc3ncc4c(c3c2)n(-c2ccc(N3CCNCC3)c(C(F)(F)F)c2)c(=O)n4C)cn1.O=C(O)/C=C\C(=O)O (library stock concentration (final ~1000-fold dilution): 10 mM)
- NF-kB SEAP reporter activity (RAW-Dual [3]; agonist: LPS (TLR4) 0.1 ug/mL): 0.236
- NF-kB SEAP reporter activity (RAW-Dual [3]; [4]): 0.205
- NF-kB SEAP reporter activity (RAW-Dual [3]; [5]): 0.085
- NF-kB SEAP reporter activity (RAW-Dual [3]; [6]): 0.217

Structure (SMILES): CCC(=O)N1CCN(c2ccc(-n3c(=O)ccc4cnc5ccc(-c6cnc7ccccc7c6)cc5c43)cc2C(F)(F)F)CC1 (library stock concentration (final ~1000-fold dilution): 2 mM)
- NF-kB SEAP reporter activity (RAW-Dual [1]; agonist: LPS (TLR4) 0.1 ug/mL): 1.55
- NF-kB SEAP reporter activity (RAW-Dual [1]; [4]): 1.02
- NF-kB SEAP reporter activity (RAW-Dual [1]; [5]): 0.421
- NF-kB SEAP reporter activity (RAW-Dual [1]; [6]): 0.629

Structure (SMILES): Nc1ccc(-c2ccc3ncc4ccc(=O)n(-c5cccc(C(F)(F)F)c5)c4c3c2)cn1 (library stock concentration (final ~1000-fold dilution): 10 mM)
- NF-kB SEAP reporter activity (RAW-Dual [3]; agonist: LPS (TLR4) 0.1 ug/mL): 5.68
- NF-kB SEAP reporter activity (RAW-Dual [3]; [4]): 2.16
- NF-kB SEAP reporter activity (RAW-Dual [3]; [5]): 1.77
- NF-kB SEAP reporter activity (RAW-Dual [3]; [6]): 3.14

Structure (SMILES): CCC(=O)N1CCN(c2ccc(-n3c(=O)ccc4cnc5ccc(-c6cnc7ccccc7c6)cc5c43)cc2C(F)(F)F)CC1
- NF-kB SEAP reporter activity (RAW-Dual [2]; library stock concentration (final ~1000-fold dilution): 2 mM, cytotoxicity flag (confluency mask): not cytotoxic, agonist: Imiquimod (TLR7) […]): 0.44
- NF-kB SEAP reporter activity (RAW-Dual [2]; library stock concentration (final ~1000-fold dilution): 2 mM, cytotoxicity flag (confluency mask): not cytotoxic, agonist: MPLA (TLR4) […]): 1.51

Structure (SMILES): COc1ccc(-c2ccc3ncc4c(c3c2)n(-c2ccc(N3CCNCC3)c(C(F)(F)F)c2)c(=O)n4C)cn1.O=C(O)/C=C\C(=O)O
- NF-kB SEAP reporter activity (RAW-Dual [2]; [9]): 0.273
- NF-kB SEAP reporter activity (RAW-Dual [2]; [10]): 0.298

Structure (SMILES): Nc1ccc(-c2ccc3ncc4ccc(=O)n(-c5cccc(C(F)(F)F)c5)c4c3c2)cn1
- NF-kB SEAP reporter activity (RAW-Dual [2]; [9]): 2.12
- NF-kB SEAP reporter activity (RAW-Dual [2]; [10]): 2.7
